Each structure is given as a SMILES string. Out of some 190,000 compounds screened, about 810 (0.43%) were called active. The sample holds actives, similar compounds and a random draw of the others, so the mix is not that of the screen. No stated cut-off is given here; in the data, active means inhibition above about 50%; inactive means the rest.

In general, inhibition refers to the drop in the measured response relative to a control, in per cent.

Chain of Mannose-6-phosphate isomerase (Homo sapiens) (P34949 whole entry, looked up): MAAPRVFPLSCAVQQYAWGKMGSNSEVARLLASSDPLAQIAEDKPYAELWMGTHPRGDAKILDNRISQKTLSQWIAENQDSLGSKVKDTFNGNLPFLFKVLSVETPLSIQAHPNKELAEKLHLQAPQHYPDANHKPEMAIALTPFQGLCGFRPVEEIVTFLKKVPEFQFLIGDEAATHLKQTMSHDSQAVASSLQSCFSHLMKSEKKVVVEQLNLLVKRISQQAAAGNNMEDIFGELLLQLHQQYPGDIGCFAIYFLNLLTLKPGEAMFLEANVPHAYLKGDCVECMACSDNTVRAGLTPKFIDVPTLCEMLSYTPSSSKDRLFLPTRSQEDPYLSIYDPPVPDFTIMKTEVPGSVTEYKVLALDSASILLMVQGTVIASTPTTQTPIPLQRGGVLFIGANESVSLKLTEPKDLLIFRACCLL

The test addresses Mannose-6-phosphate isomerase (Homo sapiens) (UniProt P34949). In words: MPI enzyme activity inhibition – biochemical, fluorescence intensity, coupled assay, primary screen (AID 1209).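 Further: plate controls were DMSO vehicle for no effect and wells lacking substrate for full effect.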 The settings on record: purified PMI enzyme, at 20 µM, hits give high values.
As to `COc1cccc(NC(=O)c2cccnc2)c1`, the inhibition was 8.6% (inactive).

In the case of `O=C(CSc1ccc(-c2ccccn2)nn1)c1ccc([N+](=O)[O-])cc1`, the inhibition was 3.7% (inactive).

As for `O=C(CCn1c(=S)oc2ccccc21)Nc1cccc(F)c1`, the inhibition is -10.5% (inactive). Turning to `CC(=O)SC(C[N+](=O)[O-])c1cn(C(C)=O)c2ccccc12` (stereo not given), the inhibition is 63.1% (active). The figure for `COc1cc(/C=N/N=C(/C(=O)c2ccccc2)c2ccccc2)cc(OC)c1O` is 22% (inactive); for `CN(Cc1ccno1)Cc1cn(C)nc1-c1ccc(Oc2ccccc2)cc1` it is 26.3% (inactive); for `Cc1ccc(-c2nnc(N3CCN(c4ccccn4)CC3)c3ccccc23)cc1` it is 10.5% (inactive).

With `Cc1cc(C)c(Nc2cc(S(=O)(=O)O)c(N)c3c2C(=O)c2ccccc2C3=O)c(C)c1`, the inhibition was 91.5% (active).

Turning to `CCOc1ccc(CCNC(=O)CSc2nn(-c3ccc(C)c(Cl)c3)c(=S)s2)cc1OCC`, the inhibition was 8.9% (inactive). For `CCOC(=O)c1c(C)oc2c1c(C(c1cccnc1)N1CCOCC1)c(O)c1ccccc12` (stereo not given) the value was 22.6% (inactive); for `O=C(NCc1cccnc1)c1ccc(COc2ccc3c(c2)CCC3)o1`, 11% (inactive). Turning to `O=C(NC(Cc1c[nH]c2ccccc12)C(=O)N/N=C/c1ccc(Cl)cc1)c1cccs1` (stereo not given), the inhibition is 18.1% (inactive).

`Cc1ccc(N2C(=O)CC(SCC(=O)Nc3ccc(S(N)(=O)=O)cc3)C2=O)cc1` (stereo not given): the inhibition was 16.8% (inactive). As for `Cc1ccc(S(=O)(=O)N2CCN(C(=O)/C=C/c3ccco3)CC2)cc1`, the inhibition is 26% (inactive). `Cc1ccccc1N(CC(=O)Nc1ccccc1C(=O)NCc1ccco1)S(=O)(=O)c1ccccc1`: the inhibition is -11.7% (inactive).

With `O=C(CNC(=O)c1cccs1)NCC(=O)OCc1cccc(Cl)c1`, the inhibition is 4.5% (inactive). Take `Cc1ccc2c(c1)cc(CN(Cc1ccc3c(c1)OCO3)S(=O)(=O)c1ccccc1)c1nnnn12`: the inhibition is 12.1% (inactive). As to `Cc1sc(NC(=S)NC(=O)c2ccco2)c(C#N)c1C`, the inhibition was 4.5% (inactive). The figure for `Cc1c(C(=O)OC(C)C(C)C[N+](C)(C)C)oc2ccccc12` (stereo not given) is 1.7% (inactive); for `Cn1c(N)c(C(=O)Nc2ccc3ccccc3c2)sc1=S` it is 64.8% (active); for `CN=c1scc(-c2ccccc2F)n1/N=C(\C)c1cccnc1` it is -9.3% (inactive). For the compound `Cc1cccc(N2C(=O)SC(SC(=Nc3ccccc3)Nc3ccccc3)C2=O)c1` (stereo not given), the inhibition is 52.5% (active).

For the compound `Cc1ccc2c(c1)sc(C)[n+]2CCCS(=O)(=O)[O-]`, the inhibition was 9.6% (inactive).

On to `CCC1=C/C(=C/c2sc3ccccc3[n+]2CC)CC(C)(C)C1`, for which the inhibition is -60.6% (inactive). As for `O=C1N=C(N2CCCCC2)SC1=C1CCCC1`, the inhibition was 1.2% (inactive). In the case of `CCOC(=O)c1c(N)sc(C(=O)Nc2ccccc2F)c1C`, the inhibition is 11.6% (inactive). For `COc1cc(/C=N/NC(=O)C(Cc2c[nH]c3ccccc23)NC(=O)OCC(C)C)cc([N+](=O)[O-])c1OCc1ccccc1` (stereo not given) the value was 13.6% (inactive). Turning to `O=C(/C=C/c1ccc(Cl)cc1)NC(=S)Nc1ccc(CN2CCOCC2)cc1`, the inhibition is 20.8% (inactive).

Turning to `O=C(CCN1C(=O)C2CC=C(Cl)CC2C1=O)NC1CCCCC1` (stereo not given), the inhibition is -7.8% (inactive). Take `CCOC(=O)c1ccc(N2C(=O)CC(N(C)CCc3ccc(OC)c(OC)c3)C2=O)cc1` (stereo not given): the inhibition is 16.4% (inactive). `CN1C(=O)SC(Nc2ccc(F)cc2)C1=O` (stereo not given): the inhibition is 3.1% (inactive). As for `COc1ccc(NS(=O)(=O)c2cc(NC(=O)c3ccc(F)cc3)ccc2OC)cc1`, the inhibition is 14.1% (inactive). For the compound `O=C1NCCCC2c3cc(O)c4ccccc4c3OC12N1CCCCC1` (stereo not given), the inhibition was 21% (inactive).

As to `Cc1cccc2cc3c(nc12)SC(=NCC1CCCO1)N(Cc1ccco1)C3` (stereo not given), the inhibition was 7.4% (inactive). As to `COC(=O)c1nc(-c2ccccc2)oc1N1CCOCC1`, the inhibition is -4.7% (inactive). Turning to `CC(C)(C)N(CC#CCC(O)(c1ccccc1)C1CCCC1)CCO` (stereo not given), the inhibition is 30.4% (inactive). `CCCOC(=O)c1ccc(Nc2nc(C)cc(=O)[nH]2)cc1`: the inhibition is 1.7% (inactive). With `CN(C)c1ccc(/C=N/NC(=S)NCc2ccco2)cc1`, the inhibition is -8% (inactive). `CC(C)CCn1c(=O)c(C(=O)N/N=C/c2cccc(F)c2)c(O)c2ccccc21`: the inhibition is -3.7% (inactive).

On to `Nc1ccc(-c2ccc(N)c([N+](=O)[O-])c2)cc1[N+](=O)[O-]`, for which the inhibition was -6.5% (inactive). In the case of `Cc1c(Cc2ccccc2)c(=O)oc2c(O)c(O)ccc12`, the inhibition is 77.6% (active).

For the compound `CCCn1cc(CN2CCC(Cc3ccccc3)(C(=O)OCC)CC2)c(C)n1`, the inhibition is 5.2% (inactive). The figure for `CC(=O)N(NC(=O)c1ccc(C)cc1)C1CC(=O)N(c2ccccc2Cl)C1=O` (stereo not given) is -5.8% (inactive); for `COc1ccc(CCC(=O)NNC(=S)Nc2cccc(C(C)=O)c2)cc1` it is 1.2% (inactive). As to `Cn1c(SCC(=O)N=Nc2c(O)[nH]c3ccccc23)nc2ccccc21`, the inhibition was 3.1% (inactive). With `COc1cc(/C=C(\NC(=O)c2ccccc2)C(=O)Nc2cccc(O)c2)c([N+](=O)[O-])cc1OC`, the inhibition was 9.6% (inactive). As to `O=C(NNc1ccccn1)C(c1ccccc1)c1ccccc1`, the inhibition is 50.2% (active). As to `Cc1cc(=O)c2cc(Br)ccc2[nH]1`, the inhibition is 0.3% (inactive).

Regarding `Nc1ccc(N(CCO)CCO)cc1`, the inhibition was 4.7% (inactive). Turning to `Cc1ccc(NS(=O)(=O)c2cc(NC(=O)c3ccc4c(c3)NC(=O)CS4)ccc2Cl)c(C)c1`, the inhibition was 59.3% (active). Turning to `O=C(c1cc(-c2ccco2)on1)N1CCOCC1`, the inhibition is 20.8% (inactive). Regarding `COc1c(Cl)cnn(-c2ccc(Cl)c(Cl)c2)c1=O`, the inhibition is -2.9% (inactive). `Cn1c(SCC(=O)N2CCOCC2)nnc1-c1cccc(NC(=O)c2ccccc2F)c1`: the inhibition was 2.1% (inactive).

As for `CC(Sc1nncn1C)C(=O)Nc1nnc(-c2ccccc2)s1` (stereo not given), the inhibition was 8.5% (inactive).

In the case of `CCOC(=O)N1CCN(Cc2ccccc2Cl)CC1`, the inhibition was 4.4% (inactive). In the case of `Cc1cc(N)n(-c2ccccc2C)n1`, the inhibition was 11.2% (inactive). For `CCOc1ccc2c(c1)n([O-])c1c([n+]2=O)CCCC1`, the inhibition is 56.8% (active). For `Nc1cnn(Cc2ccccc2F)c1`, the inhibition is 18.2% (inactive).

For `COc1cccc(-c2nnc(NC(=O)Cc3cccs3)s2)c1`, the inhibition is -3% (inactive). `O=c1c(O[C@@H]2O[C@H](CO)[C@@H](O)[C@H](O)[C@H]2O)c(-c2ccc(O)c(O)c2)oc2cc(O)cc(O)c12`: the inhibition was 62.8% (active). As to `O=C(CCNC(=O)c1ccccc1Cl)Nc1ccc(Br)c(C(F)(F)F)c1`, the inhibition is 15% (inactive). For the compound `CC(=O)Nc1c(O)c2ccccc2[nH]c1=O`, the inhibition is 20.2% (inactive). The figure for `O=C(Nc1cc(N2CCOCC2)ncn1)NC1(C(F)(F)F)Oc2ccc(Cl)cc2O1` (stereo not given) is 74.1% (active); for `Cc1cccc(C)c1-n1cccc1/C=C1\SC(=S)N(c2cccc(C(=O)O)c2)C1=O` it is 1.3% (inactive). As to `Oc1c(CN2CCc3ccccc3C2)cc(Cl)c2cccnc12`, the inhibition was 40% (inactive).

In the case of `Cc1ccc(-c2nnn(CC(=O)N(CC(=O)NC3CCCC3)c3ccc(F)c(Cl)c3)n2)o1`, the inhibition is -4.8% (inactive). In the case of `O=c1[nH]c2cc3c(cc2cc1CN(Cc1cccnc1)C(=S)NCc1ccco1)OCO3`, the inhibition is 53.9% (active).

For `O=C(O)CN1C(=O)/C(=C/c2ccc(SCc3ccccc3)o2)SC1=S`, the inhibition was 85.2% (active).

Consider `c1ccc(-c2csc(Nc3ncccn3)n2)cc1`, for which the inhibition is -2.2% (inactive).

As for `CCOC(=O)c1sc(N(C)C(C)=O)nc1C`, the inhibition was -2.3% (inactive). With `Cc1ccc2[nH]c3c(c2c1)CCc1cn[nH]c1-3`, the inhibition was 69.4% (active).

As for `COc1ccccc1N1CCN(C(=O)c2ccc(CSc3ccccc3)cc2)CC1`, the inhibition was -1.4% (inactive). On to `Cc1c(C(=O)O)c(C(=O)O)nc2ccc(N3CCOCC3)cc12`, for which the inhibition was 56.4% (active). With `CC(C)[C@H]1CN=C2N(CCNC(=O)CCC3CCCCC3)[C@H](Cc3ccc(O)cc3)CN21`, the inhibition is 65.2% (active). `C/C(=C\C(=O)c1cccnc1)Nc1ccc(O)cc1`: the inhibition is 42.8% (inactive). As for `O=C(O)CC1S/C(=N/N=C/c2ccc(-c3ccccc3[N+](=O)[O-])o2)NC1=O` (stereo not given), the inhibition is 68.4% (active). With `Cc1c([N+](=O)[O-])ccc(S(=O)(=O)N2CCC(C(N)=O)CC2)c1C`, the inhibition is 10.6% (inactive). For `CCOP(=O)(OCC)C(Nc1ccc(C)cc1)c1ccco1` (stereo not given) the value was -14.5% (inactive); for `CN(Cc1ccncn1)C(=O)CC1C(=O)NCCN1Cc1cccc(Oc2ccccc2)c1` (stereo not given), 4.2% (inactive). For the compound `Cc1cccc(C2(c3cccc(C)c3)CC2C(=O)NCC2CCCO2)c1` (stereo not given), the inhibition was -4.2% (inactive). In the case of `CC(C)CN(CC(C)C)S(=O)(=O)N1CCC(C(=O)NCc2ccc(F)cc2)CC1`, the inhibition was 2.6% (inactive). Consider `CC1(O)C(=O)c2ccccc2N(c2ccccc2)C1=O` (stereo not given), for which the inhibition is -6.5% (inactive). In the case of `CC(=O)NC(CCS(C)(=O)=O)C(=O)Nc1ccccc1` (stereo not given), the inhibition was 7.8% (inactive). The figure for `O=C1Nc2ccccc2C12Nc1ccccc1S2` (stereo not given) is 58.7% (active); for `O=C(O)c1ccccc1Cc1nc2cc(Cl)ccc2c(=O)[nH]1` it is -7.4% (inactive). The figure for `O=C(Oc1ccc(-c2cnc3ccccc3n2)cc1)c1ccco1` is 0.2% (inactive); for `CC1=NN(c2ccc(S(=O)(=O)O)cc2C)C(=O)C1` it is -63.6% (inactive); for `O=C(CC(SCCO)c1ccc(F)cc1)c1ccco1` (stereo not given) it is 4.8% (inactive). For `S=C(c1ccc(-c2ccc(Cl)cc2)o1)N1CCCCC1`, the inhibition is 9.1% (inactive). `CCc1nnc(NC(=O)CSc2nnc(CNc3ccc(Cl)cc3)o2)s1`: the inhibition was 9.1% (inactive). Turning to `Cc1ccc(NC(=O)COC(=O)c2ccc3c(c2)C(=O)N(CCc2ccccc2)C3=O)c(C)c1`, the inhibition is 4.6% (inactive). With `O=C(CCCCCC(=O)N(CCO)CCO)N(CCO)CCO`, the inhibition is -2.9% (inactive). Regarding `COc1ccc(C2CC2/C(C)=N/OC(=O)C2CC2)cc1` (stereo not given), the inhibition is 2.2% (inactive). For the compound `CCn1c(C)nc2cc(C(=O)OC(C(F)(F)C(F)F)C(F)(F)C(F)F)ccc21`, the inhibition is 18.2% (inactive). The figure for `COc1ccccc1CNC(=O)c1cc2c(s1)CS(=O)(=O)C2` is 2.6% (inactive); for `C[N+]1(CC(O)COCC2COc3ccccc3O2)CCOCC1` (stereo not given) it is 66.2% (active); for `O=C(c1cnn(-c2ccccc2)c1)c1ccccc1O` it is 19.7% (inactive). On to `O=C(CN1CCN(c2ccc(F)cc2)CC1)Nc1ccc(-n2cnnn2)cc1`, for which the inhibition is 3.3% (inactive). Consider `COc1cc(/C=N/Nc2ccc(C(F)(F)F)cn2)ccc1O`, for which the inhibition is 7.1% (inactive). As for `COc1cc(C(=S)N2CCN(c3ccccc3Cl)CC2)cc(O)c1O`, the inhibition was 67.5% (active).

(Values after PubChem BioAssay AID1209 (Sanford-Burnham Center for Chemical Genomics, 2008).)
